Assay results published in PubChem BioAssay (Tox21).
“And” between values parts separate entries of the source, which are not always exact repeats. Equal entries are not always repeated. Records with an inconclusive call do not appear. A structure can be active in one record and inactive in another. The source made the active and inactive calls. Unless noted, calls follow the shape of the full dose curve.

Tests used:
[1] = Nuclear factor erythroid 2-related factor 2/antioxidant responsive element (Nrf2/ARE) small molecule agonists: luciferase reporter gene qHTS assay in human keratinocytes (AID 1919969); also: nearly all actives have a fitted effect of over 35% in size; also: potency is read from the fitted curve at half-maximal effect
[2] = target: Gonadotropin-releasing hormone receptor (Homo sapiens) (UniProt P30968); experiment: Human gonadotropin-releasing hormone receptor (GnRHR) small molecule agonists, calcium flux assay in GnRHR-HEK293 cells (AID 1920063); also: nearly all actives have a fitted effect of over 35% in size
Method in brief: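 Intracellular calcium rise is the read-out: engineered human GnRHR HEK293 cells, dye-loaded, are exposed to DMSO-dissolved compounds and fluorescence at Ex/Em 480/540 is tracked for 3 min.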

[3] = target: KiSS-1 receptor (Homo sapiens) (UniProt Q969F8); experiment: Human kisspeptin (KISS1R) small molecule agonists, calcium flux assay in KISS1R-HEK293 cells (AID 1920064; active = well fitted activation curve with a large enough effect in the repeat runs)
Method in brief: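 Concentration-response testing used 15 concentrations in triplicate on human KISS1R-expressing HEK293 cells. Calcium-dependent fluorescence (Ex/Em 480/540) was followed kinetically for 3 min after compound transfer.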

[4] = G protein-coupled receptor (GPCR) small molecule agonists, calcium flux assay: HEK293 wild type cell line counter screen (AID 1920065)
Method in brief: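 Fluorescence intensity signals activation. After overnight (18 h) culture and a 1 h calcium dye load at 37 C, compounds are added by pin tool and the plate read at 480/540 nm for 3 min in 1 s steps.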

[5] = p53 small molecule agonists, cell-based qHTS assay with human liver microsomes: qHTS cell viability counter screen (AID 1963579); also: nearly all actives have a fitted effect of over 45% in size
Method in brief: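 In this multiplexed counter screen, the reporter plates were subsequently treated with CellTiter-Glo so that cell viability, reflected by luminescence, could be recorded for p53RE-bla cells dosed 16 h with compounds under microsomal activation (HLM and NADPH).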

[6] = p53 small molecule agonists, cell-based qHTS assay with rat liver microsomes: qHTS cell viability counter screen (AID 1963580); also: nearly all actives have a fitted effect of over 45% in size
Method in brief: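 Luminescent ATP readout (CellTiter-Glo, 30 min at room temperature) reports viability of p53RE-bla HCT-116 cells after 16 h at 37 C with test compounds under metabolic activation by rat liver microsomes and NADPH at 0.5 mg/mL final each.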

[7] = p53 small molecule agonists, cell-based qHTS assay: qHTS cell viability counter screen (AID 1963581); also: nearly all actives have a fitted effect of over 45% in size
Method in brief: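 Luminescence from CellTiter-Glo, reflecting ATP content, serves as the cytotoxicity measure; it is taken after the 2 h reporter substrate step in HCT-116 p53RE-bla cells dosed for 16 h at 37 C.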

[8] = target: Beta-2 adrenergic receptor (Homo sapiens) (UniProt P07550); experiment: Adrenergic beta2 receptor (ADRB2) small molecule antagonists, cell-based qHTS assay (AID 1963592); also: series mostly up to about 92 µM; nearly all actives have a fitted effect of over 50% in size
Method in brief: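 Assay format: CHO-ADRB2 cells, 18-20hr seeding at 37C/5% CO2, then compound plus 1nM isoproterenol agonist mix for 0.5hr RT. Homogeneous time-resolved fluorescence cAMP detection after 1hr, expressed as 665/615 nm ratio.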

[9] = target: Beta-2 adrenergic receptor (Homo sapiens) (UniProt P07550); experiment: Adrenergic beta2 receptor (ADRB2) small molecule agonists, cell-based qHTS assay (AID 1963593);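 also: CHO cells stably overexpressing human ADRB2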
Method in brief: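 CHO cells stably over-expressing ADRB2 were plated overnight at 37C, then dosed with compounds plus a stimulation mix containing 100uM IBMX and 25uM Ro-20-1724 for 0.5hr at room temperature. cAMP was measured by HTRF competition, 1hr.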

[10] = target: D(2) dopamine receptor (Homo sapiens) (UniProt P14416); experiment: Dopamine D2 receptor (DRD2) small molecule agonists, cell-based qHTS assay (AID 1963594); also: nearly all actives have a fitted effect of over 35% in size
Method in brief: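 HEK293 cells stably expressing DRD2 were cultured 24 h at 37 C, then given Ro20-1724 (0.1 mM final) and compounds for 10 min at room temperature. NKH477 (200nM) was then added for 30 min. cAMP was read by HTRF.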

[11] = target: D(2) dopamine receptor (Homo sapiens) (UniProt P14416); experiment: Dopamine D2 receptor (DRD2) small molecule antagonists, cell-based qHTS assay (AID 1963595; active = well fitted inhibition curve with a large enough effect in the signal ratio in the repeat runs, with a control signal flat; the % refers to the signal ratio)
Method in brief: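 HEK293 cells stably expressing DRD2 were preincubated with 0.1 mM Ro20-1724, then with compound for 10 min at room temperature. Cells were stimulated with 200 nM NKH477 plus 12 nM quinpirole for 30 min, and cAMP was read by HTRF.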

[12] = target: 5-hydroxytryptamine receptor 2A (Homo sapiens) (UniProt P28223); experiment: 5-hydroxytryptamine receptor 2A (HTR2A) small molecule antagonists, cell-based qHTS assay (AID 1963586); also: nearly all actives have a fitted effect of over 45% in size; also: potency is read from the fitted curve at half-maximal effect
Method in brief: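 CHO cells stably expressing human HTR2A were plated for 18 h at 37 C, then loaded with calcium dye for 1 h. Compounds were preincubated 5 min at room temperature before DOI (4 nM solution) was added. Kinetic fluorescence was read for 3 min.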

[13] = target: 5-hydroxytryptamine receptor 2A (Homo sapiens) (UniProt P28223); experiment: 5-hydroxytryptamine receptor 2A (HTR2A) small molecule agonists, cell-based qHTS assay (AID 1963587); also: nearly all actives have a fitted effect of over 30% in size; also: potency is read from the fitted curve at half-maximal effect
Method in brief: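 HTR2A-CHO cells, plated 18 h at 37 C/5% CO2, dye-loaded 1 h at 37 C; compounds in DMSO added by pin tool (agonist mode). Intracellular calcium flux read as kinetic fluorescence on FDSS over 2 min at 1 s intervals.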

[14] = target: Muscarinic acetylcholine receptor M1 (Homo sapiens) (UniProt P11229); experiment: Cholinergic receptor muscarinic 1 (CHRM1) small molecule antagonists, cell-based qHTS assay (AID 1963588); also: nearly all actives have a fitted effect of over 40% in size; also: potency is read from the fitted curve at half-maximal effect
Method in brief: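 Compounds were tested at 15 concentrations in three independent runs. Dye-loaded CHRM1-CHO cells were exposed 5 min at room temperature before stimulation by acetylcholine added at 50nM. Intracellular calcium was read kinetically on FDSS for 3 min.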

[15] = target: Muscarinic acetylcholine receptor M1 (Homo sapiens) (UniProt P11229); experiment: Cholinergic receptor muscarinic 1 (CHRM1) small molecule agonists, cell-based qHTS assay (AID 1963589); also: nearly all actives have a fitted effect of over 35% in size
Method in brief: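 Fluorescent calcium dye reports M1 activation in stably transfected CHO cells. Compounds, 15 concentrations, added after 1 h dye loading at 37 C; kinetic reading at 1 sec intervals.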

[16] = cAMP Responsive Elements (CRE) small molecule antagonists, cell-based qHTS assay (AID 1963591; active = well fitted inhibition curve with a large enough effect in the signal ratio in the repeat runs, not every such curve was filed as active; the % refers to the signal ratio; also: potency is read from the fitted curve at half-maximal effect)
Method in brief: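 Stimulation used NKH477 at a final 0.25 uM for 3 h in compound-treated CRE-bla HEK293T cells, seeded 18 h beforehand. Reporter activity was measured with LiveBLAzer B/G FRET substrate after 2 h at room temperature.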

[17] = p53 small molecule agonists, cell-based qHTS assay with rat liver microsomes (AID 1963578)
Method in brief: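 With rat liver microsomes and NADPH present (0.5 mg/mL final each), p53RE-bla cells are treated with compound for 16 h at 37 C. LiveBLAzer detection mixture is then applied for 2 h at room temperature in the dark.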

[18] = cAMP Responsive Elements (CRE) small molecule agonists, cell-based qHTS assay (AID 1963590)
Method in brief: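 Compound exposure lasted 3 h at 37 C/5% CO2 in CRE-bla HEK 293T cells grown in assay medium with 10% dialyzed FBS and 25 mM HEPES. Reporter signal came from LiveBLAzer B/G FRET substrate, 2 h, room temperature.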

[19] = p53 small molecule agonists, cell-based qHTS assay (AID 1963582; active = well fitted activation curve with a large enough effect in the signal ratio in the repeat runs, not every such curve was filed as active; the % refers to the signal ratio)
Method in brief: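 After plating, p53RE-bla cells sat 5 h in the incubator; compounds or DMSO vehicle were pinned in; a 16 h incubation at 37 C followed; FRET substrate was added and, 2 h later at RT, fluorescence was measured.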

[20] = p53 small molecule agonists, cell-based qHTS assay with human liver microsomes (AID 1963577);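 also: p53 response element beta-lactamase reporter cells with liver microsomes plus NADPH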
Method in brief: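 16 h, 37 C exposure of p53RE-bla cells to compounds with human liver microsomes and NADPH (0.5 mg/mL final each); detection via LiveBLAzer mixture, 2 h dark at room temperature.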

Measured: Potency

Sequence of 5-hydroxytryptamine receptor 2A (Homo sapiens) (P28223 whole entry, looked up): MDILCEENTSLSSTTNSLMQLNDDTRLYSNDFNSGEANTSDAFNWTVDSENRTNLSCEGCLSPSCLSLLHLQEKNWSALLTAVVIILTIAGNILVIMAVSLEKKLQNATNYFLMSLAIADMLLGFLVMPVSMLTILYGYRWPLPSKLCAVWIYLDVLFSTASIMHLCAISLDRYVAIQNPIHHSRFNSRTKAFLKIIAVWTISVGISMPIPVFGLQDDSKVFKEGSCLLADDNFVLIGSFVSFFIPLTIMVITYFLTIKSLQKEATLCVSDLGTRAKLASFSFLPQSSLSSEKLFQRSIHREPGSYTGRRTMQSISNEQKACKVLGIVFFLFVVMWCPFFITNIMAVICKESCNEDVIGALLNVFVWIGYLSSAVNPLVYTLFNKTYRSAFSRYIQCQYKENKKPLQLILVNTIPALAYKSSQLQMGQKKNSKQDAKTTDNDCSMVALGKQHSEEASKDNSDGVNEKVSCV
Sequence of D(2) dopamine receptor (Homo sapiens) (P14416 whole entry, looked up): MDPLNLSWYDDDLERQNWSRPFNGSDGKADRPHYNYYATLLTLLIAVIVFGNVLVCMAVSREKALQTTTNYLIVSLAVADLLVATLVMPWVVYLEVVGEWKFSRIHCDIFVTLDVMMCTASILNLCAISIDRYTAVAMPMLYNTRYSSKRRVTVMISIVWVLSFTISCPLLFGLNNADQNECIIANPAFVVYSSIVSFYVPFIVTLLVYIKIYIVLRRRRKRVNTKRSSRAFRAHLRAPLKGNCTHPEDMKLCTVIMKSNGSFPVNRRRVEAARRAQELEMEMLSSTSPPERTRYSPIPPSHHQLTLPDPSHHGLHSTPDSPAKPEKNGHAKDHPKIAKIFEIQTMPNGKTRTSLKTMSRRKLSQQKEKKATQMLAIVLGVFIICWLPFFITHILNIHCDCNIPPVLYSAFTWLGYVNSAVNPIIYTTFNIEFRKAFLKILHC
Sequence of Muscarinic acetylcholine receptor M1 (Homo sapiens) (P11229 whole entry, looked up): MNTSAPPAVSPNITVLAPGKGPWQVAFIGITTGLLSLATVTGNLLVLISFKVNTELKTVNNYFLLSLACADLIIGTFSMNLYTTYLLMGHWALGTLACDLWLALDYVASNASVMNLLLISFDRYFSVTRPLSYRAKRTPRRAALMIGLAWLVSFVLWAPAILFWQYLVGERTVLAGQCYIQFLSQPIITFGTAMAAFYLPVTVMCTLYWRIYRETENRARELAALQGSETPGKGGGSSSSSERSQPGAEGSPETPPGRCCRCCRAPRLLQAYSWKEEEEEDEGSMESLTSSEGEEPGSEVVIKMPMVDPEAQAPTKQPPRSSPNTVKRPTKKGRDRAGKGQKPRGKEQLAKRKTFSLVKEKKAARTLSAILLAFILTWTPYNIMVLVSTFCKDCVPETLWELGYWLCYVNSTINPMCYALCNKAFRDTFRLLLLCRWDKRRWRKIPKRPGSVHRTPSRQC
Sequence of Beta-2 adrenergic receptor (Homo sapiens) (P07550 whole entry, looked up): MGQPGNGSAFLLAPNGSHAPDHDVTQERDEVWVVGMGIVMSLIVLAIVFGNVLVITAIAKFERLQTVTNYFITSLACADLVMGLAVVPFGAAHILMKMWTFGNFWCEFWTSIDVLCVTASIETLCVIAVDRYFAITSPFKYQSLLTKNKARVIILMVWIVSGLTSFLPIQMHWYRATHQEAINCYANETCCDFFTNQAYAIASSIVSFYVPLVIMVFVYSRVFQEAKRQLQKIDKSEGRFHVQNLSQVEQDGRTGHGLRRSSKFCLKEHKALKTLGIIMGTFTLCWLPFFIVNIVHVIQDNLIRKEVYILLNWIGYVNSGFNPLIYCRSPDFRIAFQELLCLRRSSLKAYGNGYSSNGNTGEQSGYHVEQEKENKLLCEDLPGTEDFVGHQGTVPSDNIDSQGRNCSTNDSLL
Sequence of Gonadotropin-releasing hormone receptor (Homo sapiens) (P30968 whole entry, looked up): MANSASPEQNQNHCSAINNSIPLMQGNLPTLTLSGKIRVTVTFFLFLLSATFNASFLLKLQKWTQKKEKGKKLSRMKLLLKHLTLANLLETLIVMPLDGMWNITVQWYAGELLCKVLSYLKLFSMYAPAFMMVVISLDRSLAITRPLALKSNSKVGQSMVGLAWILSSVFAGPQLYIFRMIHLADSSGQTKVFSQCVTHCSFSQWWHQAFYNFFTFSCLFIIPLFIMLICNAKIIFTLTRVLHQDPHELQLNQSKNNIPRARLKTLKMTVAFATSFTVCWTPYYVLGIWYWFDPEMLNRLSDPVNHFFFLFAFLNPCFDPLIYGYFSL
Sequence of KiSS-1 receptor (Homo sapiens) (Q969F8 whole entry, looked up): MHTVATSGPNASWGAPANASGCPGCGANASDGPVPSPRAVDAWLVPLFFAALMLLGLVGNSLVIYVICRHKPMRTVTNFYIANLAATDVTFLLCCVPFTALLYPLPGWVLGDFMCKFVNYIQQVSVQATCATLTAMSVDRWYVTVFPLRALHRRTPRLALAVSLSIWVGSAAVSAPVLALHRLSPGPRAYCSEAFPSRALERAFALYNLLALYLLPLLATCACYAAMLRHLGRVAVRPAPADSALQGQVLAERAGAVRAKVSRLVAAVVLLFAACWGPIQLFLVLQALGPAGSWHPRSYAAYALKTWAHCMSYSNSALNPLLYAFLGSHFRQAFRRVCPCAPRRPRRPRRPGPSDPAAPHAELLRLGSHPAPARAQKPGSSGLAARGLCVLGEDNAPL

c1ccc2c(c1)cc1ccc3cccc4ccc2c1c34
inactive: [1] | [2] | [3] | [4] | [5] | [6] | [7] | [8] | [9] | [10] | [11]

O=C1C(I)=CC(=C(c2cc(I)c(O)c(I)c2)c2ccccc2C(=O)O)C=C1I
not listed: [5] | [7] | [9] | [17] | [18] | [19] | [20]
inactive: all other assays above

O=[N+]([O-])c1c2ccccc2cc2ccccc12
active: [1] 21.4 µM
inactive: [2] | [3] | [4] | [17] | [5] | [6] | [13] | [14] | [15] | [10]

CN(C1CCCCC1)C1CCCCC1
not listed: [9] | [10] | [17] | [19] | [20]
inactive: all other assays above

CCNS(=O)(=O)C(F)(F)C(F)(F)C(F)(F)C(F)(F)C(F)(F)C(F)(F)C(F)(F)C(F)(F)F
active: [1] 58.5 µM
not listed: [17] | [19] | [20]
inactive: all other assays above

CCOP(=S)(OCC)SCSCC
not listed: [8] | [15] | [17] | [18] | [19] | [20]
inactive: all other assays above

CCOP(=S)(NC(C)C)Oc1ccccc1C(=O)OC(C)C (configuration not stated)
not listed: [9] | [16] | [17] | [18] | [19] | [20]
inactive: all other assays above

O=C(Nc1ccccc1)c1ccccc1I
not listed: [9] | [11] | [17] | [19] | [20]
inactive: all other assays above

C=CC(=O)NCNC(=O)C=C
inactive: [2] | [3] | [4] | [12] | [13] | [14] | [15] | [18] | [8] | [10]
active: [1] 61.1 µM

CC(Oc1cc(Cl)c(Cl)cc1Cl)C(=O)O (configuration not stated)
not listed: [9] | [14] | [16] | [17] | [18] | [19] | [20]
inactive: all other assays above

CCOP(=S)(Oc1ccc([N+](=O)[O-])cc1)c1ccccc1 (configuration not stated)
not listed: [10] | [14] | [16] | [17] | [19] | [20]
inactive: all other assays above

CSC(=O)c1c(C(F)F)nc(C(F)(F)F)c(C(=O)SC)c1CC(C)C
active: [1] 24.2 µM
not listed: [7] | [9] | [12] | [14] | [18] | [19] | [20]
inactive: all other assays above

O=[N+]([O-])c1cccc2cccc([N+](=O)[O-])c12
not listed: [9] | [10] | [12] | [13] | [17] | [18] | [19] | [20]
inactive: all other assays above

CN(C)C(=O)Oc1cc(OC(=O)N(C)C)cc(C(O)CNC(C)(C)C)c1 (configuration not stated)
not listed: [6] | [9] | [10] | [12] | [13] | [14] | [15] | [20]
inactive: all other assays above

CS(=O)(=O)c1ccc(C(=O)C2C(=O)CCCC2=O)c([N+](=O)[O-])c1
inactive: [1] | [2] | [3] | [4] | [17] | [5] | [7] | [12] | [13] | [8] | [11]

COP(=O)(OC)OC(Br)C(Cl)(Cl)Br (configuration not stated)
active: [1] 27.3 µM and 54.5 µM
not listed: [9] | [17] | [19] | [20]
inactive: all other assays above

CCCCCCCc1ccc(O)cc1
active: [1] 24.3 µM | [16] 68.6 µM
not listed: [5] | [11] | [14] | [15] | [17] | [19] | [20]
inactive: all other assays above

CCCSP(=S)(OCC)Oc1ccc(Cl)cc1Cl (configuration not stated)
active: [1] 61.1 µM
not listed: [3] | [17] | [19] | [20]
inactive: all other assays above

CC1(C)C(C(=O)OC(C#N)c2cccc(Oc3ccccc3)c2)C1(C)C (configuration not stated)
39.2 µM (active) and inactive: [13]
not listed: [4] | [9] | [17]
inactive: all other assays above

Cc1c(COC(=O)[C@@H]2[C@H](/C=C(\Cl)C(F)(F)F)C2(C)C)cccc1-c1ccccc1
active: [1] 53.2 µM and 27.2 µM
not listed: [3] | [4] | [7] | [13] | [19]
inactive: all other assays above

OCC(c1ccc(Cl)cc1)c1ccc(Cl)cc1
active: [12] 7.48 µM | [14] 42.1 µM
not listed: [4] | [8] | [9] | [16] | [18]
inactive: all other assays above

CC(Oc1ccc(Oc2ncc(C(F)(F)F)cc2Cl)cc1)C(=O)O (configuration not stated)
not listed: [4] | [9] | [16] | [18] | [19]
inactive: all other assays above

BrC(Br)C(Br)(Br)Br
active: [13] 55.3 µM
not listed: [2] | [5] | [9] | [16] | [18] | [19]
inactive: all other assays above
